Experiment [1] is described as follows: NCI Yeast Anticancer Drug Screen. Data for the rad50 strain (AID 155).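 Note: 0% = growth of vehicle-only cultures of the same strain.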 The following applies: S. cerevisiae rad50 strain growth inhibition, hits give high values. The gist of the method: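 Genetically altered yeast (DNA repair pathway); compound treatment; growth inhibition vs vehicle ctrl.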
Experiment [2] in a line: NCI Yeast Anticancer Drug Screen. Data for the mec2-1 strain (AID 157). As to conditions: S. cerevisiae mec2-1 strain, hits give high values. Put shortly: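 Growth inhibition is read against vehicle-treated controls after compound exposure of the mec2-1 yeast strain, which is defective in DNA damage repair or cell cycle control.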
A short description of experiment [3]: NCI Yeast Anticancer Drug Screen. Data for the sgs1 mgt1 strain (AID 161).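 Note: 0% = growth of cultures given vehicle only.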 The following applies: S. cerevisiae sgs1 mgt1 strain, hits give high values. The gist of the method:
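Growth of a repair-deficient yeast mutant was monitored after compound treatment and expressed as inhibition relative to vehicle-treated cultures.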

Experiment [4] is described as follows: NCI Yeast Anticancer Drug Screen. Data for the cln2 rad14 strain (AID 165).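 Note: 0% = growth equal to vehicle treated cultures.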 As to conditions: S. cerevisiae cln2 rad14 strain, hits give high values. Put shortly: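 Growth inhibition, relative to vehicle-treated controls, is the read-out. The test organism is a yeast strain with defined genetic alterations, cln2 rad14.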
The nature of experiment [5]: NCI Yeast Anticancer Drug Screen. Data for the bub3 strain (AID 167). As to conditions: S. cerevisiae bub3 mutant strain, hits give high values. Put shortly:
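Yeast carrying a defined mutation is treated with each compound, and growth is compared with that of vehicle-exposed cells to give inhibition.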

Experiment [6] can be described thus: NCI Yeast Anticancer Drug Screen. Data for the mlh1 rad18 strain (AID 175). The following applies: S. cerevisiae mlh1 rad18 strain growth inhibition, hits give high values. The gist of the method: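 Cells of a genetically altered yeast strain, deficient in DNA damage repair, were treated with compound. Their growth was then compared with that of vehicle-treated cultures to give inhibition.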

The mark [7] stands for this setting: at 5.0 µM (retest, dose inferred, filed as 0.5).
The mark [8] stands for this setting: at 50.0 µM (retest, dose inferred, filed as 5.0).

The results in this text go back to PubChem BioAssay (NCI).

SMILES strings stand for the structures. The panel holds about 79,000 compounds, 15% with a hit somewhere; the sample as a whole holds those more often. Unmarked numbers belong to inactive results. The source made the active and inactive calls. Cut-off read from the data, not from the text of the source: active = growth inhibition above about 70%; inactive = the rest.

`COc1ccc(C(=O)Nc2ccc(O)c(=O)cc2)cc1`: the growth inhibition is 2% in experiment [1] (setting [7]); 42% in experiment [1] (setting [8]); 93.5% (active) in experiment [1] (at 50.0 µM); 38% in experiment [2] (setting [7]); 59% in experiment [2] (setting [8]); 17.8% in experiment [2] (at 50.0 µM). Moreover, the growth inhibition in experiment [3] (setting [7]) was 25%; in experiment [3] (setting [8]), 66%; in experiment [3] (at 50.0 µM), 73.3% (active); in experiment [4] (setting [7]), 14%; in experiment [4] (setting [8]) it was 2%; in experiment [4] (at 50.0 µM), -60.6%. For the same molecule, the growth inhibition in experiment [5] (setting [7]) was 16%; in experiment [5] (setting [8]), 15%; in experiment [5] (at 50.0 µM), 87.4% (active); in experiment [6] (setting [7]), 21%; in experiment [6] (setting [8]) it was 77% (active); in experiment [6] (at 50.0 µM), 55.6%.
For the molecule `O=S(=O)(O)c1cc(N=Nc2ccc(O)c(O)c2)ccc1/C=C/c1ccc(N=Nc2ccc(O)c(O)c2)cc1S(=O)(=O)O`, the growth inhibition in experiment [1] (setting [7]) was 29%; in experiment [1] (setting [8]), 83% (active); in experiment [1] (at 50.0 µM), 57%; in experiment [2] (setting [7]), 30%; in experiment [2] (setting [8]), 89% (active); in experiment [2] (at 50.0 µM) it was 67.6%. The growth inhibition was 23% in experiment [3] (setting [7]); 89% (active) in experiment [3] (setting [8]); 68.5% in experiment [3] (at 50.0 µM); 31% in experiment [4] (setting [7]); 31% in experiment [4] (setting [8]); 18.8% in experiment [4] (at 50.0 µM). Moreover, the growth inhibition was 34% in experiment [5] (setting [7]); 86% (active) in experiment [5] (setting [8]); 76.3% (active) in experiment [5] (at 50.0 µM); 33% in experiment [6] (setting [7]); 83% (active) in experiment [6] (setting [8]); 75.4% (active) in experiment [6] (at 50.0 µM).
Regarding `OC(Cc1ccccc1)(c1ccccc1)C(O)(Cc1ccccc1)c1ccccc1` (configuration not stated), the growth inhibition in experiment [1] (setting [7]) is 30%; in experiment [1] (setting [8]) it was 79% (active); in experiment [1] (at 50.0 µM) it was 85.2% (active); in experiment [2] (setting [7]) it was 20%; in experiment [2] (setting [8]) it was 54%; in experiment [2] (at 50.0 µM) it was 78.5% (active). In addition, the growth inhibition in experiment [3] (setting [7]) was 0%; in experiment [3] (setting [8]) it was 52%; in experiment [3] (at 50.0 µM) it was 78.4% (active); in experiment [4] (setting [7]), 13%; in experiment [4] (setting [8]), 53%; in experiment [4] (at 50.0 µM), 85.7% (active). Besides, the growth inhibition in experiment [5] (setting [7]) is 15%; in experiment [5] (setting [8]), 61%; in experiment [5] (at 50.0 µM) it was 74.5% (active); in experiment [6] (setting [7]), 26%; in experiment [6] (setting [8]), 76% (active); in experiment [6] (at 50.0 µM), 87.2% (active).
With `Cc1c2ccnc(C(N)=O)c2c(C)c2c1[nH]c1ccccc12`, the growth inhibition in experiment [1] (setting [7]) is 9%; in experiment [1] (setting [8]), 90% (active); in experiment [1] (at 50.0 µM) it was 76.1% (active); in experiment [2] (setting [7]), 12%; in experiment [2] (setting [8]), 98% (active); in experiment [2] (at 50.0 µM), 48.1%. Also, the growth inhibition is 7% in experiment [3] (setting [7]); 84% (active) in experiment [3] (setting [8]); 38.6% in experiment [3] (at 50.0 µM); 11% in experiment [4] (setting [7]); 79% (active) in experiment [4] (setting [8]); 47.1% in experiment [4] (at 50.0 µM). Also, the growth inhibition in experiment [5] (setting [7]) is 7%; in experiment [5] (setting [8]), 97% (active); in experiment [5] (at 50.0 µM), 56.1%; in experiment [6] (setting [7]), 12%; in experiment [6] (setting [8]), 97% (active); in experiment [6] (at 50.0 µM), 73.9% (active).
For `N#Cc1ccc([N+](=O)[O-])o1`, the growth inhibition was 11% in experiment [1] (setting [7]); 97% (active) in experiment [1] (setting [8]); 96.2% (active) in experiment [1] (at 50.0 µM); 1% in experiment [2] (setting [7]); 98% (active) in experiment [2] (setting [8]); 99% (active) in experiment [2] (at 50.0 µM). The growth inhibition in experiment [3] (setting [7]) is 9%; in experiment [3] (setting [8]) it was 93% (active); in experiment [3] (at 50.0 µM), 96.2% (active); in experiment [4] (setting [7]), 8%; in experiment [4] (setting [8]) it was 59%; in experiment [4] (at 50.0 µM), 62.8%. Moreover, the growth inhibition is 7% in experiment [5] (setting [7]); 92% (active) in experiment [5] (setting [8]); 97.7% (active) in experiment [5] (at 50.0 µM); 15% in experiment [6] (setting [7]); 99% (active) in experiment [6] (setting [8]); 97.9% (active) in experiment [6] (at 50.0 µM).
As for `CC1=C(C(=O)Nc2ccccc2)C(c2ccccc2F)C(C(=O)Nc2ccccc2)=C(C)N1`, the growth inhibition in experiment [1] (setting [7]) is -3%; in experiment [1] (setting [8]) it was 27%; in experiment [1] (at 50.0 µM) it was 48.4%; in experiment [2] (setting [7]), -4%; in experiment [2] (setting [8]) it was 11%; in experiment [2] (at 50.0 µM), 44%. For the same molecule, the growth inhibition in experiment [3] (setting [7]) is -4%; in experiment [3] (setting [8]) it was 17%; in experiment [3] (at 50.0 µM), 31.3%; in experiment [4] (setting [7]), 0%; in experiment [4] (setting [8]), 37%; in experiment [4] (at 50.0 µM), -19.1%. Also, the growth inhibition in experiment [5] (setting [7]) was -2%; in experiment [5] (setting [8]), 28%; in experiment [5] (at 50.0 µM), 11.6%; in experiment [6] (setting [7]) it was -5%; in experiment [6] (setting [8]) it was 47%; in experiment [6] (at 50.0 µM), 50.5%.
`OC(CCl)COc1c(Cl)c(Cl)c(Cl)c(Cl)c1Cl` (configuration not stated): the growth inhibition in experiment [1] (setting [7]) was -3%; in experiment [1] (setting [8]), 7%; in experiment [1] (at 50.0 µM) it was -1%; in experiment [2] (setting [7]), -1%; in experiment [2] (setting [8]), 10%; in experiment [2] (at 50.0 µM), 4.55%. Also, the growth inhibition in experiment [3] (setting [7]) is -4%; in experiment [3] (setting [8]), 3%; in experiment [3] (at 50.0 µM), 93% (active); in experiment [4] (setting [7]), 2%; in experiment [4] (setting [8]), 9%; in experiment [4] (at 50.0 µM) it was -32.7%. For the same molecule, the growth inhibition in experiment [5] (setting [7]) is 0%; in experiment [5] (setting [8]), 16%; in experiment [5] (at 50.0 µM), 11.4%; in experiment [6] (setting [7]), -3%; in experiment [6] (setting [8]), 5%; in experiment [6] (at 50.0 µM), 13.6%.
Turning to `CCOC1=C(NC(C)=O)C(=O)c2ccccc2C1=O`, the growth inhibition in experiment [1] (setting [7]) is 5%; in experiment [1] (setting [8]), 97% (active); in experiment [1] (at 50.0 µM), 99% (active); in experiment [2] (setting [7]), -7%; in experiment [2] (setting [8]), 97% (active); in experiment [2] (at 50.0 µM), 85.9% (active). Besides, the growth inhibition in experiment [3] (setting [7]) is -2%; in experiment [3] (setting [8]), 98% (active); in experiment [3] (at 50.0 µM), 97.3% (active); in experiment [4] (setting [7]), 60%; in experiment [4] (setting [8]), 97% (active); in experiment [4] (at 50.0 µM), 83.3% (active). Further, the growth inhibition in experiment [5] (setting [7]) is 8%; in experiment [5] (setting [8]) it was 97% (active); in experiment [5] (at 50.0 µM), 94.7% (active); in experiment [6] (setting [7]), 2%; in experiment [6] (setting [8]), 98% (active); in experiment [6] (at 50.0 µM), 97.7% (active).
For the molecule `N#C/C(=C\c1c(Cl)cccc1Cl)c1ccccc1`, the growth inhibition in experiment [1] (setting [7]) was 11%; in experiment [1] (setting [8]), 37%; in experiment [1] (at 50.0 µM), 64.3%; in experiment [2] (setting [7]) it was -9%; in experiment [2] (setting [8]) it was 13%; in experiment [2] (at 50.0 µM), 29.3%. Also, the growth inhibition in experiment [3] (setting [7]) was 12%; in experiment [3] (setting [8]), 33%; in experiment [3] (at 50.0 µM) it was 42.5%; in experiment [4] (setting [7]), 8%; in experiment [4] (setting [8]), 35%; in experiment [4] (at 50.0 µM), 23%. In addition, the growth inhibition was 21% in experiment [5] (setting [7]); 62% in experiment [5] (setting [8]); 45.8% in experiment [5] (at 50.0 µM); -18% in experiment [6] (setting [7]); 55% in experiment [6] (setting [8]); 70.7% (active) in experiment [6] (at 50.0 µM).
